PubChem BioAssay (Tox21)
Records with an inconclusive call do not appear. Where a call stands in place of a potency, no number is given. The source made the active and inactive calls. Unless noted, calls follow the shape of the full dose curve.

Assay: qHTS assay to identify small molecule agonists of the endoplasmic reticulum stress response signaling pathway (AID 1159516; active = well fitted activation curve with a large enough effect in the signal ratio in the repeat runs, not every such curve was filed as active; the % refers to the signal ratio)
Conditions: ESRE-bla HeLa, ER stress beta-lactamase reporter, 5 h; series mostly up to 61 µM
Summary of the method: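 ER stress element reporter (bla) in HeLa. 1,500 cells/well, overnight attachment; 5 hr compound; 2 hr RT substrate; dual-emission fluorescence.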

Compound | outcome
C=CC[N+](C)(C)CC=C | inactive
CC1(C)NC(=O)NC1=O | inactive
CN(C)c1ccc(O)c2c1C[C@H]1C[C@H]3[C@H](N(C)C)C(=O)C(C(N)=O)=C(O)[C@@]3(O)C(=O)C1=C2O | inactive
O=C(O)/C=C/C(=O)O | inactive
C=C(C)CNCC | inactive
C=C(C)[C@H]1CC=C(C)C(=O)C1 | inactive
O=[N+]([O-])c1ccc2nc[nH]c2c1 | inactive
O=C(O)c1cc2ccccc2cc1O | inactive
C[C@]12CCC(=O)C=C1CC[C@@H]1[C@@H]2[C@@H](O)C[C@@]2(C)[C@H]1CC[C@]2(O)C(=O)CO | inactive
CCNc1cccc(C)c1 | inactive
CC(CCl)OP(=O)(OC(C)CCl)OC(C)CCl (centres undefined) | inactive
O=C(O)c1ccc(S(=O)(=O)N(Cl)Cl)cc1 | inactive
O=C(O)CCCCCCCCC(=O)O | inactive
CC(C)(C)c1cc(Cc2cc(C(C)(C)C)c(O)c(C(C)(C)C)c2)cc(C(C)(C)C)c1O | inactive
CCCCCCCO | inactive
C[C@]12CC[C@@H]3c4ccc(O)cc4CC[C@H]3[C@@H]1C[C@@H](O)[C@@H]2O | inactive
CCNC(=S)NCC | inactive
OCc1ccccc1 | inactive
COc1ccc(CCC(C)=O)cc1 | inactive

Compound | outcome
Clc1ccccn1 | inactive
C[Si]1(C)O[Si](C)(C)O[Si](C)(C)O[Si](C)(C)O1 | inactive
C=C(C)C(=O)OCC(C)C | inactive
O=C(OCC1CCC2OC2C1)C1CCC2OC2C1 (centres undefined) | inactive
CNC(=S)N(C)C | inactive
Brc1ccc(Br)c(Br)c1 | inactive
COc1ccccc1OCC(O)CO (centres undefined) | inactive
NC(=S)NNC(N)=S | inactive
CC(=O)OCCOC(C)=O | inactive
c1ccc2c(c1)Cc1ccccc1-2 | inactive
CCO[Si](CCC#N)(OCC)OCC | inactive
CC(C)OC(=O)COc1ccc(Cl)cc1Cl | inactive
C=CC(=O)OCCC(=O)O | inactive
CNC(=O)Oc1ccc2c(c1)[C@]1(C)CCN(C)[C@@H]1N2C | inactive
CCCCCCCCCCCC(=O)OC | inactive
CC(=O)OC1CC(C)OC(C)O1 (centres undefined) | inactive
CCOCC(=O)O | inactive
C=CCCCCCCCCC(=O)O | inactive

Assay: qHTS assay to identify small molecule agonists of the endoplasmic reticulum stress response signaling pathway - cell viability counter screen (AID 1159517);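 also: HeLa cells carrying an ER stress response element beta-lactamase reporter; nearly all actives have a fitted effect of over 50% in size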
Conditions: ESRE-bla HeLa viability, CellTiter-Glo luminescence, 5 h; series mostly up to 61 µM
Summary of the method: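 CellTiter-Glo was added to wells already read for beta-lactamase FRET, and luminescence was recorded 30 min later. Cells: ESRE-bla HeLa, 1,500 per well, compound exposure 5 hr at 37 C.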

Compound | Potency
C=CC[N+](C)(C)CC=C | inactive
CC1(C)NC(=O)NC1=O | inactive
CN(C)c1ccc(O)c2c1C[C@H]1C[C@H]3[C@H](N(C)C)C(=O)C(C(N)=O)=C(O)[C@@]3(O)C(=O)C1=C2O | inactive
O=C(O)/C=C/C(=O)O | inactive
C=C(C)CNCC | inactive
C=C(C)[C@H]1CC=C(C)C(=O)C1 | inactive
O=[N+]([O-])c1ccc2nc[nH]c2c1 | inactive
O=C(O)c1cc2ccccc2cc1O | inactive
C[C@]12CCC(=O)C=C1CC[C@@H]1[C@@H]2[C@@H](O)C[C@@]2(C)[C@H]1CC[C@]2(O)C(=O)CO | inactive
CCNc1cccc(C)c1 | inactive
CC(CCl)OP(=O)(OC(C)CCl)OC(C)CCl (centres undefined) | inactive
O=C(O)c1ccc(S(=O)(=O)N(Cl)Cl)cc1 | inactive
O=C(O)CCCCCCCCC(=O)O | inactive
CC(C)(C)c1cc(Cc2cc(C(C)(C)C)c(O)c(C(C)(C)C)c2)cc(C(C)(C)C)c1O | inactive
CCCCCCCO | inactive
C[C@]12CC[C@@H]3c4ccc(O)cc4CC[C@H]3[C@@H]1C[C@@H](O)[C@@H]2O | inactive
CCNC(=S)NCC | inactive
OCc1ccccc1 | inactive
COc1ccc(CCC(C)=O)cc1 | inactive

Compound | Potency
Clc1ccccn1 | inactive
C[Si]1(C)O[Si](C)(C)O[Si](C)(C)O[Si](C)(C)O1 | inactive
C=C(C)C(=O)OCC(C)C | inactive
O=C(OCC1CCC2OC2C1)C1CCC2OC2C1 (centres undefined) | inactive
CNC(=S)N(C)C | inactive
Brc1ccc(Br)c(Br)c1 | inactive
COc1ccccc1OCC(O)CO (centres undefined) | inactive
NC(=S)NNC(N)=S | inactive
CC(=O)OCCOC(C)=O | inactive
c1ccc2c(c1)Cc1ccccc1-2 | inactive
CCO[Si](CCC#N)(OCC)OCC | inactive
CC(C)OC(=O)COc1ccc(Cl)cc1Cl | inactive
C=CC(=O)OCCC(=O)O | inactive
CNC(=O)Oc1ccc2c(c1)[C@]1(C)CCN(C)[C@@H]1N2C | inactive
CCCCCCCCCCCC(=O)OC | inactive
CC(=O)OC1CC(C)OC(C)O1 (centres undefined) | inactive
CCOCC(=O)O | inactive
C=CCCCCCCCCC(=O)O | inactive
